{
  "source": "the supplement of paper PMC8728848",
  "assay_in_all_cases": "glycan array binding signal (z-score within array); higher = stronger binding",
  "conditions_in_all_cases": "glycan notation: IUPAC condensed, linker removed",
  "key": {"Fuc(a1-2)Gal(b1-3)GlcNAc": {"target": "Fuc(a1-2)Gal(b1-3)GlcNAc", "outline": "(§1)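 Glycan array data were curated from 3228 arrays in the Consortium for Functional Glycomics database and kept only where the protein sequence was available. Glycan names were converted to IUPAC-condensed notation, and columns mapping to the same glycan were averaged. The binding signal is a within-array Z-score, averaged across arrays of the same protein sequence at different concentrations or buffers and across linkers. Negative Z-scores can be read as non-binding.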"}, "[1]": {"target": "Fuc(a1-2)Gal(b1-4)GlcNAc(b1-2)Man(a1-3)[Fuc(a1-2)Gal(b1-4)GlcNAc(b1-2)Man(a1-6)]Man(b1-4)GlcNAc(b1-4)[Fuc(a1-6)]GlcNAc", "outline": "as §1"}, "[2]": {"target": "Fuc(a1-2)Gal(b1-4)GlcNAc6S", "outline": "as §1"}, "[3]": {"target": "Fuc(a1-2)Gal(b1-4)[Fuc(a1-3)]GlcNAc(b1-3)Gal(b1-4)[Fuc(a1-3)]GlcNAc(b1-3)Gal(b1-4)[Fuc(a1-3)]GlcNAc", "outline": "as §1"}, "[4]": {"target": "Fuc(a1-2)[Gal(a1-3)]Gal(b1-4)GlcNAc(b1-2)Man(a1-3)[Fuc(a1-2)[Gal(a1-3)]Gal(b1-4)GlcNAc(b1-2)Man(a1-6)]Man(b1-4)GlcNAc(b1-4)[Fuc(a1-6)]GlcNAc", "outline": "as §1"}, "[5]": {"target": "Fuc(a1-2)[GalNAc(a1-3)]Gal(b1-3)GlcNAc(b1-2)Man(a1-3)[Fuc(a1-2)[GalNAc(a1-3)]Gal(b1-3)GlcNAc(b1-2)Man(a1-6)]Man(b1-4)GlcNAc(b1-4)[Fuc(a1-6)]GlcNAc", "outline": "as §1"}, "[6]": {"target": "Gal(a1-3)Gal(b1-3)GlcNAc(b1-3)GalNAc", "outline": "as §1"}, "[7]": {"target": "Gal(b1-3)GlcNAc(a1-6)Gal(b1-4)GlcNAc", "outline": "as §1"}, "[8]": {"target": "Gal(b1-3)GlcNAc(b1-2)[Gal(b1-3)GlcNAc(b1-6)]Man(a1-6)[Gal(b1-3)GlcNAc(b1-2)Man(a1-3)]Man(b1-4)GlcNAc(b1-4)GlcNAc", "outline": "as §1"}, "[9]": {"target": "Gal(b1-3)GlcNAc(b1-3)Gal(b1-4)GlcNAc(b1-2)[Gal(b1-3)GlcNAc(b1-3)Gal(b1-4)GlcNAc(b1-6)]Man(a1-6)[Gal(b1-3)GlcNAc(b1-3)Gal(b1-4)GlcNAc(b1-2)Man(a1-3)]Man(b1-4)GlcNAc(b1-4)[Fuc(a1-6)]GlcNAc", "outline": "as §1"}, "[10]": {"target": "Gal(b1-3)GlcNAc(b1-3)Gal(b1-4)GlcNAc(b1-3)Gal(b1-4)GlcNAc(b1-2)[Gal(b1-3)GlcNAc(b1-3)Gal(b1-4)GlcNAc(b1-3)Gal(b1-4)GlcNAc(b1-6)]Man(a1-6)[Gal(b1-3)GlcNAc(b1-3)Gal(b1-4)GlcNAc(b1-3)Gal(b1-4)GlcNAc(b1-2)Man(a1-3)]Man(b1-4)GlcNAc(b1-4)[Fuc(a1-6)]GlcNAc", "outline": "as §1"}, "[11]": {"target": "Gal(b1-4)GalNAc(b1-3)[Fuc(a1-2)]Gal(b1-4)GlcNAc", "outline": "as §1"}, "[12]": {"target": "Gal(b1-4)GlcNAc(b1-3)Gal(b1-4)GlcNAc(b1-2)Man(a1-3)[Gal(b1-4)GlcNAc(b1-3)Gal(b1-4)GlcNAc(b1-2)Man(a1-6)]Man(b1-4)GlcNAc(b1-4)GlcNAc", "outline": "as §1"}, "[13]": {"target": "Gal(b1-4)GlcNAc(b1-3)Gal(b1-4)GlcNAc(b1-3)Gal(b1-4)GlcNAc(b1-3)Gal(b1-4)GlcNAc(b1-3)Gal(b1-4)GlcNAc(b1-3)Gal(b1-4)GlcNAc(b1-2)Man(a1-3)[Gal(b1-4)GlcNAc(b1-3)Gal(b1-4)GlcNAc(b1-3)Gal(b1-4)GlcNAc(b1-3)Gal(b1-4)GlcNAc(b1-3)Gal(b1-4)GlcNAc(b1-3)Gal(b1-4)GlcNAc(b1-2)Man(a1-6)]Man(b1-4)GlcNAc(b1-4)GlcNAc", "outline": "as §1"}, "[14]": {"target": "Gal(b1-4)GlcNAc(b1-6)[Gal(b1-4)GlcNAc(b1-3)]GalNAc", "outline": "as §1"}, "Gal3S(b1-4)Glc": {"target": "Gal3S(b1-4)Glc", "outline": "as §1"}, "Gal6S(b1-4)GlcNAc": {"target": "Gal6S(b1-4)GlcNAc", "outline": "as §1"}, "[15]": {"target": "GalNAc(b1-4)GlcNAc(b1-2)Man", "outline": "as §1"}, "GalNAc(b1-4)GlcNAc6S": {"target": "GalNAc(b1-4)GlcNAc6S", "outline": "as §1"}, "GalNAc(b1-6)GalNAc": {"target": "GalNAc(b1-6)GalNAc", "outline": "as §1"}, "[16]": {"target": "GlcNAc(b1-2)Man(a1-3)[GlcNAc(b1-4)][GlcNAc(b1-2)Man(a1-6)]Man(b1-4)GlcNAc(b1-4)[Fuc(a1-6)]GlcNAc", "outline": "as §1"}, "[17]": {"target": "GlcNAc(b1-2)[GlcNAc(b1-6)]Man(a1-6)[GlcNAc(b1-2)Man(a1-3)]Man(b1-4)GlcNAc(b1-4)GlcNAc", "outline": "as §1"}, "[18]": {"target": "GlcNAc(b1-3)Gal(b1-4)GlcNAc(b1-3)Gal(b1-4)GlcNAc(b1-2)Man(a1-3)[GlcNAc(b1-3)Gal(b1-4)GlcNAc(b1-3)Gal(b1-4)GlcNAc(b1-2)Man(a1-6)]Man(b1-4)GlcNAc(b1-4)[Fuc(a1-6)]GlcNAc", "outline": "as §1"}},
  "note": "Only a selection was taken, and the strongest signals are over-represented in it overall.",
  "data": [
    {"binder": "Pwp4 (Candida glabrata) (protein) MGSSHHHHHHSSGLVPRGSHMASVGNPITVSNVCSFPKNWHRTAGFRALTARLGIGIQSDSYKELLNYPGTFQLTTQQSSTTKPNFQISGLVGNIYGLTIVPSYLLVELTGYFVPPVSGEYTFSLEGSDDAAIIFIANPSTFKCGHVEDWPTAYDNDVTVTESIHATRTIYMIEGVAYPIRIAYYNGLSLGKLQASFTDPEGVKRVDWNGYIWRYDSCDTCSYV", "values": [
      {"measurement": "glycan array binding signal (z-score)", "setting": "Fuc(a1-2)Gal(b1-3)GlcNAc", "value": -0.913},
      {"measurement": "glycan array binding signal (z-score)", "setting": "[1]", "value": 0.039},
      {"measurement": "glycan array binding signal (z-score)", "setting": "[2]", "value": -0.4},
      {"measurement": "glycan array binding signal (z-score)", "setting": "[3]", "value": 1.61},
      {"measurement": "glycan array binding signal (z-score)", "setting": "[4]", "value": -0.415},
      {"measurement": "glycan array binding signal (z-score)", "setting": "[5]", "value": -0.763},
      {"measurement": "glycan array binding signal (z-score)", "setting": "[6]", "value": -0.55},
      {"measurement": "glycan array binding signal (z-score)", "setting": "[7]", "value": 2.97},
      {"measurement": "glycan array binding signal (z-score)", "setting": "[8]", "value": -0.162},
      {"measurement": "glycan array binding signal (z-score)", "setting": "[9]", "value": 5.18},
      {"measurement": "glycan array binding signal (z-score)", "setting": "[10]", "value": 2.9},
      {"measurement": "glycan array binding signal (z-score)", "setting": "[11]", "value": -0.019},
      {"measurement": "glycan array binding signal (z-score)", "setting": "[12]", "value": 0.09},
      {"measurement": "glycan array binding signal (z-score)", "setting": "[13]", "value": 3.83},
      {"measurement": "glycan array binding signal (z-score)", "setting": "[14]", "value": 0.033},
      {"measurement": "glycan array binding signal (z-score)", "setting": "Gal3S(b1-4)Glc", "value": -0.366},
      {"measurement": "glycan array binding signal (z-score)", "setting": "Gal6S(b1-4)GlcNAc", "value": -0.68},
      {"measurement": "glycan array binding signal (z-score)", "setting": "[15]", "value": -0.392},
      {"measurement": "glycan array binding signal (z-score)", "setting": "GalNAc(b1-4)GlcNAc6S", "value": -0.423},
      {"measurement": "glycan array binding signal (z-score)", "setting": "GalNAc(b1-6)GalNAc", "value": -0.402},
      {"measurement": "glycan array binding signal (z-score)", "setting": "[16]", "value": -1},
      {"measurement": "glycan array binding signal (z-score)", "setting": "[17]", "value": 7.51},
      {"measurement": "glycan array binding signal (z-score)", "setting": "[18]", "value": 1.26}
    ]}
  ]
}
